Experimental data from publication PMC5540273 (PLoS ONE, 2017).

Each compound was assayed on RIOK2.
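Also: kd values determined as follow-up on hits from a single-replicate KINOMEscan panel screen.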

Structure (SMILES) | Kd
Clc1cc(Cl)cc(Nc2ccnc(Nc3cc(Cl)cc(Cl)c3)n2)c1 [GSK175726] | 150 nM
Cc1cc(-c2ccc3c(c2)CC[C@@H](N[C@@H](C)c2ccccc2)C3)cnc1N.Cl [GW412617] | 650 nM
O=S(=O)(c1ccc(-c2ccnc3[nH]ccc23)cc1)N1CCCC1 [GSK846226] | 960 nM

These compounds were tested on RIOK3.

Structure (SMILES) | Kd
Cc1ccc(C(=O)Nc2ccc(Nc3ccnc4cc(-c5ccccn5)ccc34)cc2O)cc1.Cl [GW440146] | > 10000 nM
O=S(=O)(c1ccc(-c2ccnc3[nH]ccc23)cc1)N1CCCC1 [GSK846226] | 540 nM
COc1cccc(-c2cc(-c3c[nH]nc3-c3ccccn3)ccn2)c1 [GW680338] | 9600 nM
COc1cc2ncn(-c3cc(OCC4CCCO4)c(C(N)=O)s3)c2cc1OC (stereo not shown) [GSK204607] | 670 nM

What follows are compounds tested on ROCK1.

Structure (SMILES) | Kd
O=S(=O)(c1ccc(-c2ccnc3[nH]ccc23)cc1)N1CCCC1 [GSK846226] | 330 nM
CC1=C(C(=O)Nc2cc3cn[nH]c3cc2F)C(c2ccc(C(F)(F)F)cc2)CC(=O)N1 (stereo not shown) [GSK429286] | 2.7 nM
CSc1nn2c(=O)cc(N3CCOCC3)nc2n1Cc1cccc(C(F)(F)F)c1C [GSK2363608] | 46 nM
